PrP 5UTR inh: inhibition of PrP 5' UTR reporter expression | 0.35% of 340,000 active | AID 488862 | cell-based PrP 5' UTR mRNA reporter, plate reader | inhibition, % (test concentration not listed); in the data active = inhibition above about 52%; also: 0 = median of the neutral control wells
Yp Topo-I inh: blocks Yersinia pestis topoisomerase I activity | Y. pestis Topo-I cleavage product accumulation, plate reader | activity, % at 10 µM | 0.064% of 360,000 active | AID 504884; in the data active = activity above about 50%, passing the limit was not always enough
TcdB GH inh: TcdB glycohydrolase inhibition; 0.24% of 350,000 active; inhibition, % at 9.99 µM; TcdB glycohydrolase enzymatic assay, plate reader; P18177; in the data active = inhibition above about 10%
BioA inh: inhibitors of Mycobacterium tuberculosis BioA enzyme | purified M. tuberculosis BioA enzyme, plate reader | inhibition, % at 9.99 µM | AID 602481 | 0.096% of 360,000 active; in the data active = inhibition above about 40%
The depositor's hits bear a star. In the library only some 0.57% were active in any assay of this set; here they are far more common.

What do the screens show for `CO[C@H]1CN(C)C(=O)c2ccc(NS(=O)(=O)CC(F)(F)F)cc2OC[C@H](C)N(C)C[C@@H]1C`?
TcdB GH inh: -1

What do the screens show for `O=C(O)C[C@H]1CC[C@@H](NC(=O)CCN2CCCCC2)[C@H](CO)O1`?
TcdB GH inh: 1

How did COc1ccc(NC(=O)N[C@@H]2CC[C@H](CCn3cc(-c4ccccn4)nn3)O[C@@H]2CO)cc1 do in these assays?
TcdB GH inh: 1; BioA inh: 1

Results for CCn1cc(C(=O)O)c(=O)c2cc(F)c(N3CCN(C(=S)NC(=O)c4ccccc4Br)CC3)cc21 ?
PrP 5UTR inh: -25; Yp Topo-I inh: 7; TcdB GH inh: 10*; BioA inh: 1

What do the screens show for `O=S(=O)(c1ccc(S(=O)(=O)N(Cc2ccccc2)Cc2ccco2)cc1)N1CCCC1`?
PrP 5UTR inh: -4; Yp Topo-I inh: 3; TcdB GH inh: 0; BioA inh: -1

What do the screens show for `CCC(=O)Nc1ccc2c(c1)C(=O)N(C)C[C@@H](OC)[C@@H](C)CN(C(=O)c1ccncc1)[C@H](C)CO2`?
TcdB GH inh: 0; BioA inh: -2

Results for Cc1ccccc1-n1c(=O)c2ccccc2n2c(=O)[nH]nc12 ?
PrP 5UTR inh: -14; Yp Topo-I inh: 1; BioA inh: -1

Results for CCCSc1nc2c([nH]1)c(=O)n(C)c(=S)n2C ?
PrP 5UTR inh: -13; Yp Topo-I inh: -6; TcdB GH inh: 10*

How did C[C@H]1CN([C@@H](C)CO)S(=O)(=O)c2ccc(C#CC(C)(C)O)cc2O[C@@H]1CN(C)Cc1ccc(-c2ccccc2)cc1 do in these assays?
TcdB GH inh: 0; BioA inh: 9

Results for Cn1c(SCC(=O)NCc2cccs2)nnc1-c1ccncc1 ?
PrP 5UTR inh: -8; Yp Topo-I inh: 56*; BioA inh: -1

How did Cn1c(-c2ccc(F)c(F)c2)cc2onc(-c3ccccc3)c2c1=O do in these assays?
PrP 5UTR inh: -59; Yp Topo-I inh: -1; TcdB GH inh: 10*; BioA inh: -1

Results for CC1CCN(c2ccc(-c3cccs3)nn2)CC1 ?
PrP 5UTR inh: 80*; Yp Topo-I inh: 13; TcdB GH inh: 0; BioA inh: 0

What do the screens show for `CN(C)CCNc1ccc(CO)c2sc3ccc(O)cc3c(=O)c12`?
PrP 5UTR inh: 1; Yp Topo-I inh: -12; TcdB GH inh: 25*

What do the screens show for `COc1ccc(S(=O)(=O)Nc2ccc3c(c2)C(=O)N([C@@H](C)CO)C[C@@H](C)[C@H](CN(C)S(=O)(=O)c2cn(C)cn2)OCCCC[C@@H](C)O3)cc1`?
TcdB GH inh: 1; BioA inh: 0

What do the screens show for `CCCC(=O)Nc1ccc2c(c1)OC[C@H](C)N(CCC(F)(F)F)C[C@H](C)[C@H](OC)CN(C)C2=O`?
TcdB GH inh: 1; BioA inh: 2

Results for CCCNC(=O)N1CC[C@@H]2[C@@H](CO)N(C)c3ccc(-c4ccc(F)cc4)cc3[C@@H]21 ?
TcdB GH inh: 12*; BioA inh: 11

Results for O=C(C1CC1)N1CC(=O)N2[C@@H](CO)[C@@H](c3ccc(C#CCc4ccccc4)cc3)[C@@H]2C1 ?
TcdB GH inh: -1

Results for COc1ccc(S(=O)(=O)NCc2ccco2)cc1C(=O)N1CCOCC1 ?
PrP 5UTR inh: -11; Yp Topo-I inh: 5; TcdB GH inh: 1; BioA inh: 0

What do the screens show for `Cc1noc(C)c1S(=O)(=O)Nc1ccc2c(c1)C(=O)N([C@H](C)CO)C[C@H](C)[C@H](CN(C)C(=O)Nc1ccc(F)cc1)OCCCC[C@@H](C)O2`?
TcdB GH inh: 0; BioA inh: -1

Results for COc1cc(OC)cc(C(=O)NNC(=O)CN2C(=O)NC(C)(c3ccc(C)cc3)C2=O)c1 (stereo unspecified) ?
PrP 5UTR inh: -13; Yp Topo-I inh: 3; TcdB GH inh: 14*; BioA inh: 0

What do the screens show for `C[C@H]1CC[C@@H]2[C@@H](C)[C@H]3[C@H](C[C@H]4[C@@H]5CC=C6C[C@@H](O[C@@H]7O[C@H](CO)[C@H](O)[C@H](O[C@@H]8O[C@H](CO)[C@@H](O)[C@H](O)[C@H]8O)[C@H]7O[C@@H]7O[C@@H](C)[C@H](O)[C@@H](O)[C@H]7O)CC[C@]6(C)[C@H]5CC[C@]34C)N2C1`?
PrP 5UTR inh: -51; Yp Topo-I inh: 6; TcdB GH inh: -1; BioA inh: -1

How did COc1ccc(S(=O)(=O)N2CCOCC2)cc1NC(=O)COC(=O)c1[nH]c(C)c(C(C)=O)c1C do in these assays?
PrP 5UTR inh: -5; Yp Topo-I inh: 14; TcdB GH inh: 13*; BioA inh: -1

How did COCc1cc(C)nc(SCc2ccc(Cl)cc2)c1C#N do in these assays?
PrP 5UTR inh: -20; Yp Topo-I inh: 30; TcdB GH inh: -1; BioA inh: 6

Results for Cn1c(=O)c2[nH]c(=S)n(Cc3ccccc3)c2n(C)c1=O ?
PrP 5UTR inh: -4; Yp Topo-I inh: 2; TcdB GH inh: 50*

Results for Cc1ccc(S(=O)(=O)N2CCCC2C(=O)Nc2ccc(O)cc2)cc1 (stereo unspecified) ?
PrP 5UTR inh: -20; Yp Topo-I inh: 9; TcdB GH inh: 10*; BioA inh: -1

Results for COc1ccccc1NCC(=O)c1ccc(Cl)cc1 ?
PrP 5UTR inh: -11; Yp Topo-I inh: 98*; TcdB GH inh: 1

What do the screens show for `CCC(=O)N1CC2(C1)[C@@H](c1ccc(-c3ccc(F)cc3)cc1)[C@@H](CO)N2S(C)(=O)=O`?
TcdB GH inh: 0

How did Cc1cccc(OCC(O)Cn2ccnc2C)c1 (stereo unspecified) do in these assays?
PrP 5UTR inh: 7; Yp Topo-I inh: 66*; TcdB GH inh: -7; BioA inh: 0

Results for CNC(=O)Oc1cccc(-c2cn3cc(Cl)ccc3n2)c1 ?
PrP 5UTR inh: -4; Yp Topo-I inh: 2

What do the screens show for `CCn1c(SCC(=O)c2cc(C)ccc2C)nc2cc(S(=O)(=O)N3CCOCC3)ccc21`?
PrP 5UTR inh: -16; Yp Topo-I inh: 30; TcdB GH inh: 0; BioA inh: 0

How did ON=C1c2ccccc2-c2ccccc21 do in these assays?
PrP 5UTR inh: 4; Yp Topo-I inh: -7; TcdB GH inh: -2; BioA inh: 0

What do the screens show for `COc1ccc(NC(=O)CN(C)C(=O)/C=C/c2ccc(S(=O)(=O)N3CCCCCC3)cc2)cc1`?
PrP 5UTR inh: -1; Yp Topo-I inh: 77*; TcdB GH inh: 0; BioA inh: -1

What do the screens show for `CO[C@@H]1CN(C)C(=O)c2cc(NC(=O)NC(C)C)ccc2OC[C@@H](C)N(S(C)(=O)=O)C[C@H]1C`?
TcdB GH inh: 16*; BioA inh: 0

What do the screens show for `COc1cccc(S(=O)(=O)N(C)C[C@@H]2Oc3cc(C4=CCCC4)ccc3S(=O)(=O)N([C@H](C)CO)C[C@H]2C)c1`?
TcdB GH inh: 1; BioA inh: 6

What do the screens show for `CCOC(=O)Nc1ccc(OC(=O)Oc2ccc(NC(=O)OCC)cc2)cc1`?
PrP 5UTR inh: 3; Yp Topo-I inh: 6; TcdB GH inh: 12*

How did COc1ccc(NC(=O)C(=O)NCC2CCCN2S(=O)(=O)c2ccc(C)cc2)cc1 (stereo unspecified) do in these assays?
PrP 5UTR inh: 78*; Yp Topo-I inh: 29; TcdB GH inh: 2; BioA inh: -1

What do the screens show for `O=C(c1ccc(NS(=O)(=O)c2ccc(F)cc2)cc1)N1CCN(c2ccccc2O)CC1`?
PrP 5UTR inh: -17; Yp Topo-I inh: 13; TcdB GH inh: 7; BioA inh: 0

How did C[C@@H]1CCCCO[C@H](CN(C)Cc2ccc(C(=O)O)cc2)[C@@H](C)CN([C@@H](C)CO)C(=O)c2cc(NS(=O)(=O)c3cccs3)ccc2O1 do in these assays?
TcdB GH inh: -1; BioA inh: 0

High-throughput results: PubChem BioAssay, Broad Institute
